Data as given in PubChem BioAssay (Tox21).
Records with an inconclusive call do not appear. Active and inactive are the calls of the source. Unless noted, calls come from the whole dose curve; as a rule, active = well fitted curve in the direction sought with a large enough effect in the repeat runs; inconclusive = weak or mixed curves; inactive = no such curve, though single readings can be large; an effect the other way counts as inactive or inconclusive.

How the values were obtained:
[1] = qHTS assay to identify small molecule agonists of the vitamin D receptor (VDR) signaling pathway - cell viability counter screen (AID 743224); note: % is set by controls: 0 for no effect and ±100 for the full control effect; nearly all actives have a fitted effect of over 50% in size
How it was run: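 Counter screen for cytotoxicity: VDR-bla cells at 2,000 cells/well, 16 h compound exposure, then CellTiter-Glo luminescence after the beta-lactamase measurement.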

[2] = qHTS assay to identify small molecule antagonists of the vitamin D receptor (VDR) signaling pathway - cell viability counter screen (AID 743225); note: % is set by controls: 0 for no effect and ±100 for the full control effect; nearly all actives have a fitted effect of over 50% in size
How it was run: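 Cytotoxicity counter screen read by CellTiter-Glo luminescence (30 min, room temperature) in the same wells as the VDR-bla antagonist readout. HEK 293T VDR-UAS-bla cells had 16 h at 37C with compound and 3 nM (final) 1-alpha,25-dihydroxyvitamin D3, then 2 h with FRET substrate.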

[3] = qHTS assay to identify small molecule agonists of the NFkB signaling pathway (AID 1159509; active = well fitted curve in the direction sought with a large enough effect in the signal ratio in the repeat runs, not every such curve was filed as active; the % refers to the signal ratio; note: % is set by controls: 0 for no effect and ±100 for the full control effect)
How it was run: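 Readout: FRET fluorescence, 405 nm excitation, 460/530 nm emission; beta-lactamase expression disrupts FRET. Cells: ME-180 stably carrying NF-kB-driven bla reporter. Compound exposure 5 hr, 37 C, 5% CO2.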

[4] = qHTS assay to identify small molecule agonists of the NFkB signaling pathway - cell viability counter screen (AID 1159515; calls by dose curve; note: % is set by controls: 0 for no effect and ±100 for the full control effect; nearly all actives have a fitted effect of over 55% in size)
How it was run: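 Counter screen run alongside the NFkB-bla agonist assay: ME-180 reporter cells exposed to compounds for 5 hr, then lysed with CellTiter-Glo in the same wells. Luminescence, read after 30 min, reflects viable cells.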

[5] = qHTS assay to identify small molecule agonists of the endoplasmic reticulum stress response signaling pathway (AID 1159516; active = well fitted activation curve with a large enough effect in the signal ratio in the repeat runs, not every such curve was filed as active; the % refers to the signal ratio; note: % is set by controls: 0 for no effect and ±100 for the full control effect)
How it was run: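 For this screen, HeLa cells stably carrying beta-lactamase under the ER stress response element received test compounds, positive controls or DMSO for 5 hr at 37 C; B/G FRET substrate was then added and dual-wavelength emission recorded.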

[6] = qHTS assay to identify small molecule agonists of the endoplasmic reticulum stress response signaling pathway - cell viability counter screen (AID 1159517; calls by dose curve; note: % is set by controls: 0 for no effect and ±100 for the full control effect; nearly all actives have a fitted effect of over 50% in size)
How it was run: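 Cytotoxicity of test compounds toward ESRE-bla HeLa cells was assessed after 5 hr exposure. The luminescent CellTiter-Glo signal was measured 30 min after reagent addition.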

[7] = qHTS assay to identify small molecule agonists of the AP-1 signaling pathway - cell viability counter screen (AID 1159525; calls by dose curve; note: nearly all actives have a fitted effect of over 55% in size)
How it was run: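 Each titration point was normalised to DMSO and tetra n-octyl ammonium bromide controls. The read was Cell Titer Glo luminescence after 30 min at RT, following 5 h compound exposure of ME-180 AP-1-bla cells at 37 °C.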

[8] = qHTS assay to identify small molecule agonists of the AP-1 signaling pathway (AID 1159526; calls by dose curve; note: % is set by controls: 0 for no effect and ±100 for the full control effect)
[9] = target: Retinoic acid receptor RXR-alpha (Homo sapiens) (UniProt P19793); assay: qHTS assay to identify small molecule agonists of the RXR signaling pathway (AID 1159527; calls by dose curve; note: % is set by controls: 0 for no effect and ±100 for the full control effect; nearly all actives have a fitted effect of over 35% in size)
How it was run: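 Agonist-mode beta-lactamase reporter assay: HEK 293T RXR-alpha-UAS-bla cells treated 16 hr at 37 C with compounds, 9-cis retinoic acid as positive control. LiveBLAzer FRET substrate, 405 nm excitation, 460/530 nm emission.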

[10] = qHTS assay to identify small molecule agonists of the RXR signaling pathway - cell viability counter screen (AID 1159529); note: % is set by controls: 0 for no effect and ±100 for the full control effect; nearly all actives have a fitted effect of over 50% in size
How it was run: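 CellTiter-Glo luminescence gave viability in the wells also read for beta-lactamase. Cells (RXR-alpha-UAS-bla HEK 293T, 2% charcoal-stripped FBS medium) had 5 hr plating, then 16 hr compound exposure at 37 C; tetraoctyl ammonium bromide served as positive control.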

[11] = qHTS assay to identify small molecule antagonists of the retinoid acid receptor (RAR) signaling pathway - cell viability counter screen (AID 1159551); note: % is set by controls: 0 for no effect and ±100 for the full control effect; nearly all actives have a fitted effect of over 35% in size
How it was run: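 Measured by luminescent ATP detection, viability reflects C3RL4 cells treated 6 h at 37 C with test chemicals in the presence of 1 uM (final) retinol.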

[12] = qHTS assay to identify small molecule antagonists of the retinoic acid receptor (RAR) signaling pathway (AID 1159552)
How it was run: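 Luminescent RARE reporter read-out in C3RL4 cells: 6 hr co-treatment at 37 C of test compounds with retinol at 1 uM final. Cells plated overnight beforehand; luciferase reagent incubated 30 min at room temperature before reading.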

[13] = qHTS assay to identify small molecule agonists of the retinoic acid receptor (RAR) signaling pathway (AID 1159553); conditions: C3RL4 RARE luciferase reporter, agonist, 6 h; activation: at 73.3 µM (top of the series); note: potency is the fitted concentration of half-maximal effect; for activation: % is set by controls: 0 for no effect and ±100 for the full control effect
How it was run: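 6 hr compound exposure (DMSO vehicle) of overnight-plated C3RL4 RARE-luc cells at 37 C; luminescence quantified after 30 min RT with luciferase reagent.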

[14] = qHTS assay to identify small molecule antagonists of the estrogen related receptor (ERR) signaling pathway from Tox21 library - cell viability counter screen (AID 1224834); note: % is set by controls: 0 for no effect and ±100 for the full control effect; nearly all actives have a fitted effect of over 30% in size
How it was run: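 Seeded ERR cells were rested 6 h at 37 C/5% CO2 before compounds, positive and negative controls or DMSO were added. Incubation continued for 17.5 h, and viability was then quantified by CellTiter-Fluor fluorescence.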

[15] = target: Luciferin 4-monooxygenase (Photinus pyralis) (UniProt P08659); assay: qHTS assay to identify small molecule inhibitors of firefly luciferase (AID 1224835); note: % is set by controls: 0 for no effect and ±100 for the full control effect; nearly all actives have a fitted effect of over 25% in size
How it was run: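 Quantitative HTS format; KM concentrations of both substrates. Purified P. pyralis FLuc activity quantified from luminescence images.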

[16] = qHTS assay to identify small molecule agonists of the constitutive androstane receptor (CAR) signaling pathway - cell viability counter screen (AID 1224836); note: % is set by controls: 0 for no effect and ±100 for the full control effect; nearly all actives have a fitted effect of over 45% in size
How it was run: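 Cell viability multiplexed with the CAR agonist screen: CellTiter-Fluor fluorescence after 23 hr at 37 C. HepG2-CYP2B6-hCAR cells got compounds at 15 concentrations with PK11195 at 0.75 uM final.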

[17] = qHTS assay to identify small molecule antagonists of the constitutive androstane receptor (CAR) signaling pathway - cell viability counter screen (AID 1224837); note: nearly all actives have a fitted effect of over 45% in size; note: potency is the fitted concentration of half-maximal effect
How it was run: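 To flag cytotoxic false antagonists, HepG2 hCAR/CYP2B6-2.2kb cells were treated 23 hr with 15-concentration compound series and 50 nM CITCO at 37 C/5% CO2; CellTiter-Fluor fluorescence was the measured end point.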

[18] = target: Nuclear receptor ROR-gamma (Homo sapiens) (UniProt P51449); assay: qHTS assay to identify small molecule antagonists of the retinoid-related orphan receptor gamma (ROR-gamma) signaling pathway (AID 1159521)
How it was run: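 Antagonist read-out: drop in luminescence (ONE-Glo) from an RORE-LUC reporter in CHO cells with doxycycline-inducible ROR-gamma; 2 hr compound pretreatment, 1 uM doxycycline, 16 hr incubation at 37 C.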

[19] = target: Nuclear receptor subfamily 1 group I member 3 (Homo sapiens) (UniProt Q14994); assay: qHTS assay to identify small molecule antagonists of the constitutive androstane receptor (CAR) signaling pathway (AID 1224838);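 note: HepG2 cells stably expressing hCAR with CYP2B6 luciferase reporter stimulated by CITCO; % is set by controls: 0 for no effect and ±100 for the full control effect; nearly all actives have a fitted effect of over 40% in size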
How it was run: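 Human hepatoma HepG2 cells expressing hCAR and a CYP2B6 promoter (2.2 kb) luciferase construct; compound titration (15 points) with 50 nM CITCO final, 24 h at 37 C/5% CO2; luminescence via ONE-Glo after 30 min at room temperature.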

[20] = qHTS assay to identify small molecule antagonists of the retinoid-related orphan receptor gamma (ROR-gamma) signaling pathway - cell viability counter screen (AID 1159520)
How it was run: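 Tet-on ROR gamma CHO cells (1,000/well) were plated 4 hr, given compounds in DMSO for 2 hr at 37 C, then induced with 1 uM final doxycycline for 16 hr. Viability was read as ATP by CellTiter-Glo luminescence after 30 min.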

Sequence of Nuclear receptor subfamily 1 group I member 3 (Homo sapiens) (Q14994 whole entry, looked up): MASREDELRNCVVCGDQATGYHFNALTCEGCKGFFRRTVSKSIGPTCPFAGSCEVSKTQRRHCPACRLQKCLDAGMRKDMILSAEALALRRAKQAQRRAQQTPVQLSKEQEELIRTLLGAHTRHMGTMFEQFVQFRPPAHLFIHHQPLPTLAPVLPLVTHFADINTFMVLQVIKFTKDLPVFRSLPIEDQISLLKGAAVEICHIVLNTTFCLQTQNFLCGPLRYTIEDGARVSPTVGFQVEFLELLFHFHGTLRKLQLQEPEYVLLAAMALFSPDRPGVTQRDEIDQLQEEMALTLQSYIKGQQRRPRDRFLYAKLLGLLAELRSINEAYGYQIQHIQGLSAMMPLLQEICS
Sequence of Retinoic acid receptor RXR-alpha (Homo sapiens) (P19793 whole entry, looked up): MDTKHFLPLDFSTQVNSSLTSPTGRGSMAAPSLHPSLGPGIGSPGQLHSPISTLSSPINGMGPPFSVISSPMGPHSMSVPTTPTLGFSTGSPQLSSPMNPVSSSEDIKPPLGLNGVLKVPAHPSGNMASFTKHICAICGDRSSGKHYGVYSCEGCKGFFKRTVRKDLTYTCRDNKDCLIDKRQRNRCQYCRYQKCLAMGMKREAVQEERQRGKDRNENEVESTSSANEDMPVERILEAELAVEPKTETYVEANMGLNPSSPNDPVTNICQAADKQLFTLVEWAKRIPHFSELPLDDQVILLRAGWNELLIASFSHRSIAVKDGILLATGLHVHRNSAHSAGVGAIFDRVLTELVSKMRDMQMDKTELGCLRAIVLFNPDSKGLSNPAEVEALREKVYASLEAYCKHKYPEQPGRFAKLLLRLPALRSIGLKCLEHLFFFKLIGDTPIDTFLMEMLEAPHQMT
Sequence of Luciferin 4-monooxygenase (Photinus pyralis) (P08659 whole entry, looked up): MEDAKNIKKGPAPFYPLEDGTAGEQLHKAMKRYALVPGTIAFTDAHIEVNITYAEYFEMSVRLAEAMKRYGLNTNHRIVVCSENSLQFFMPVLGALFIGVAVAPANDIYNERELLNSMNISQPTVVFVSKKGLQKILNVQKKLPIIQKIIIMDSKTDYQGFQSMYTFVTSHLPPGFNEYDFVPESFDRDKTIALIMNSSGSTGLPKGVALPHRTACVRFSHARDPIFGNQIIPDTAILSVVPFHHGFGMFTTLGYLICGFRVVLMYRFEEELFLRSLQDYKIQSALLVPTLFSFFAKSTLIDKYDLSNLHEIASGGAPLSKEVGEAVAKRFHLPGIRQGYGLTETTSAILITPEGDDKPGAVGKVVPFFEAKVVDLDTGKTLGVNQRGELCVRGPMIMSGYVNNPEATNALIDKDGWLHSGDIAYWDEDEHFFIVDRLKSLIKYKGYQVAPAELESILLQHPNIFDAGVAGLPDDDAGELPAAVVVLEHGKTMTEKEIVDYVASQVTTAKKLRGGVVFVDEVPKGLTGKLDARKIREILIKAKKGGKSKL

O=C1OC(=O)c2cc(Oc3ccc4c(c3)C(=O)OC4=O)ccc21
inactive: outcome [1] | outcome [2] | outcome [3] | outcome [4] | outcome [5] | outcome [6] | outcome [7] | outcome [8] | Potency [9] | outcome [10] | outcome [11] | Potency [12] | Potency [13] | Potency [14] | Potency [15] | outcome [16] | Potency [17]

Cc1cccc(NC(=S)N(C)C)c1
active: Potency [17] 61.1 µM
inactive: outcome [1] | outcome [2] | outcome [3] | outcome [4] | outcome [5] | outcome [6] | outcome [18] | outcome [7] | outcome [8] | Potency [9] | outcome [10] | outcome [11] | Potency [12] | Potency [13] | Potency [14] | Potency [15] | outcome [16]

CC(C)(C)c1ccc(C=O)cc1
inactive: outcome [2] | outcome [3] | outcome [4] | outcome [5] | outcome [6] | outcome [18] | outcome [7] | outcome [8] | Potency [9] | outcome [10] | outcome [11] | Potency [12] | Potency [13] | Potency [14] | outcome [16] | Potency [17] | Potency [19]

O=C(/C=C/c1ccccc1)NCCO
inactive: outcome [1] | outcome [2] | outcome [3] | outcome [4] | outcome [5] | outcome [6] | outcome [7] | outcome [8] | Potency [9] | outcome [10] | outcome [11] | Potency [12] | Potency [13] | Potency [14] | Potency [19]

CC(=O)OC(C(=O)c1ccccc1)c1ccccc1 (stereo not given)
inactive: outcome [2] | outcome [3] | outcome [4] | outcome [5] | outcome [6] | outcome [20] | outcome [7] | outcome [8] | Potency [9] | outcome [10] | outcome [11] | Potency [12] | Potency [13] | Potency [15] | outcome [16] | Potency [17] | Potency [19]

O=C(Nc1cccc(C2=NCCN2)c1)Nc1cccc(C2=NCCN2)c1
inactive: outcome [1] | outcome [3] | outcome [4] | outcome [5] | outcome [6] | activity change, negative = inhibition [18] -4.66% [at 19 µM] | viability change, negative = cytotoxic [7] 3.95% [at 15.8 µM] | activation [8] -8.47% [at 15.8 µM] | activation [9] 1.97% [at 15.8 µM] | activity change, negative = cytotoxicity [10] 12.6% [at 15.8 µM] | activity change, negative = cytotoxicity [11] 1.4% [at 19 µM] | activity, negative = inhibition [12] 6.53% [at 19 µM] | Potency [13] | viability change, negative = cytotoxic [14] 1.33% [at 19 µM] | activity change, negative = inhibition [15] -1.49% [at 23.6 µM] | viability change, negative = cytotoxic [16] 0.131% [at 19 µM] | activity change, negative = cytotoxicity [17] 1.51% [at 19 µM]

O=C(COCCOCCOCC(=O)Nc1c(I)cc(I)c(C(=O)O)c1I)Nc1c(I)cc(I)c(C(=O)O)c1I
inactive: outcome [1] | outcome [2] | outcome [3] | outcome [4] | outcome [5] | outcome [6] | outcome [18] | outcome [7] | outcome [8] | Potency [9] | outcome [11] | Potency [12] | Potency [13] | Potency [14] | Potency [15] | outcome [16] | Potency [17]

CCCCC(CC)CNC(=O)CC(C)OC(=O)CCC(=O)O (stereo not given)
active: Potency [13] 29.8 µM
inactive: outcome [1] | outcome [2] | outcome [3] | outcome [4] | outcome [5] | outcome [6] | outcome [20] | outcome [7] | outcome [8] | Potency [9] | outcome [11] | Potency [12] | Potency [14] | outcome [16] | Potency [17] | Potency [19]
